Some test systems named below: K-562 leukemia; MALME-3M melanoma; MDA-MB-231 breast; RXF 393 renal; SF-268 CNS; SF-295 CNS; SF-539 CNS; UACC-257 melanoma; M14 melanoma; HCT-15 colon; HT29 colon; SNB-75 CNS; SNB-19 CNS; PC-3 prostate; SK-MEL-5 melanoma; UACC-62 melanoma; SK-MEL-28 melanoma; SK-MEL-2 melanoma; U251 CNS; LOX IMVI melanoma.
Holding throughout (test): NCI-60 one-dose screen, 48 h (100 = growth as untreated, 0 = no growth, -100 = all killed)
What all share (conditions): 10 µM unless noted

About 83,000 compounds went through this panel and 20% of them were active in at least one assay; those are over-represented in the sample as a whole.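 Testing used 96-well plates and a 48-hour single-concentration exposure. Example: -40 means 40% of the starting cells died.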 Unmarked numbers belong to inactive results. Calls of active or inactive are those of the source. Rule for the calls: active = growth percent below 10; inactive = the rest.

In the case of `CC(=O)Oc1ccccc1C(=O)Nc1ccc(C(=O)/C=C/c2cccs2)cc1`, the growth was 101% in the assay with K-562 leukemia; 104% in the assay on MALME-3M melanoma; 113% with MDA-MB-231 breast; 126% in the assay with RXF 393 renal; 107% in the assay on SF-268 CNS; 99.1% with SF-295 CNS. Besides, the growth with SF-539 CNS is 107%; with UACC-257 melanoma, 113%; in the assay with M14 melanoma, 107%; with HCT-15 colon, 96.7%; in the assay on HT29 colon, 110%; in the assay with SNB-75 CNS, 113%. Further, the growth with SNB-19 CNS is 101%; with PC-3 prostate, 103%; with SK-MEL-5 melanoma, 101%; in the assay on UACC-62 melanoma, 98.3%; with SK-MEL-28 melanoma it was 106%; in the assay with SK-MEL-2 melanoma it was 122%.

As for `CC(=O)Oc1ccccc1C(=O)Nc1cc(C(C)C)ccc1C`, the growth was 7.45% (active) with K-562 leukemia; -6.69% (active) with MALME-3M melanoma; 7.22% (active) in the assay on MDA-MB-231 breast; -2.41% (active) in the assay with RXF 393 renal; 19.8% in the assay with SF-268 CNS; 11.3% in the assay with SF-295 CNS. The growth in the assay with SF-539 CNS was 15.6%; in the assay with UACC-257 melanoma, -9.44% (active); in the assay on M14 melanoma, 33.2%; in the assay on HCT-15 colon, 14%; in the assay on HT29 colon it was 91.5%; with SNB-75 CNS, 26.1%. For the same compound, the growth with SNB-19 CNS is 17.5%; with U251 CNS it was 10.1%; with PC-3 prostate, 22.1%; in the assay on UACC-62 melanoma, 16.9%; with SK-MEL-2 melanoma, -22.9% (active).

As to `Clc1ccc(-c2cn3cc(Cc4ccc(Cl)c(Cl)c4)sc3n2)cc1`, the growth in the assay on K-562 leukemia is 34.7%; with MALME-3M melanoma it was 86.3%; in the assay with MDA-MB-231 breast it was 72.7%; in the assay with RXF 393 renal, 104%; with SF-268 CNS it was 86.2%; with SF-295 CNS, 35.8%. Also, the growth in the assay on SF-539 CNS is 83.8%; in the assay with UACC-257 melanoma, 52.3%; in the assay with M14 melanoma it was 20.2%; in the assay on HCT-15 colon, 60.7%; with HT29 colon, 90.5%; in the assay with SNB-75 CNS, 70.7%. Moreover, the growth in the assay on SNB-19 CNS is 88.9%; with PC-3 prostate, 81.6%; with SK-MEL-5 melanoma, 38.2%; in the assay on UACC-62 melanoma, 18.2%; in the assay on LOX IMVI melanoma, 53.1%; in the assay on SK-MEL-28 melanoma it was 71%. Moreover, the growth with SK-MEL-2 melanoma is 113%.

On to `O=C(c1ccc(Cl)cc1)C1[C@H](c2ccc(Cl)cc2)[C@@H](c2ccccc2)NC12C(=O)Nc1ccc(Br)cc12` (some centres undefined), for which the growth in the assay on K-562 leukemia is 17%; in the assay on MALME-3M melanoma, 62.7%; in the assay with MDA-MB-231 breast, 37.2%; in the assay on RXF 393 renal, 6.62% (active); in the assay on SF-268 CNS, 34.3%; in the assay on SF-295 CNS, 35.4%. For the same compound, the growth in the assay on SF-539 CNS was 59.5%; in the assay with UACC-257 melanoma, 57.7%; with M14 melanoma it was 27.2%; with HCT-15 colon, 24.6%; in the assay on HT29 colon it was 0.232% (active); in the assay on SNB-75 CNS it was 43.9%. The growth is 60.5% in the assay with SNB-19 CNS; 12.8% in the assay on PC-3 prostate; 54.8% in the assay with SK-MEL-5 melanoma; 37.4% in the assay with UACC-62 melanoma; 15.3% in the assay with LOX IMVI melanoma; 38.7% in the assay with SK-MEL-2 melanoma.

As to `CCOC(=O)c1sc(N)c(C(=O)OCC)c1C`, the growth is 53.2% in the assay with K-562 leukemia; 74% in the assay on MALME-3M melanoma; 37.4% in the assay with MDA-MB-231 breast; 29.9% with RXF 393 renal; 42.7% in the assay with SF-268 CNS; 81.5% in the assay with SF-295 CNS. Besides, the growth was 38.1% with SF-539 CNS; 78.3% in the assay with UACC-257 melanoma; 78% in the assay on M14 melanoma; 45.4% in the assay on HCT-15 colon; 43.4% with HT29 colon; 36% in the assay with SNB-75 CNS. Also, the growth in the assay on SNB-19 CNS is 71.7%; in the assay with U251 CNS it was 44.2%; in the assay on PC-3 prostate, 54.4%; in the assay on UACC-62 melanoma it was 57.7%; with SK-MEL-28 melanoma it was 78.8%; with SK-MEL-2 melanoma, 75.2%.

For `COc1ccc(/C=C2\SC(=Nc3cc(C)[nH]n3)NC2=O)cc1`, the growth was 101% in the assay on K-562 leukemia; 89.6% in the assay on MALME-3M melanoma; 95.4% in the assay with MDA-MB-231 breast; 80.7% in the assay on RXF 393 renal; 95.8% in the assay with SF-268 CNS; 86.3% in the assay with SF-295 CNS. Further, the growth in the assay on SF-539 CNS is 95.8%; in the assay with UACC-257 melanoma, 98.7%; in the assay with M14 melanoma, 98.1%; in the assay with HCT-15 colon, 84.2%; with HT29 colon, 107%; in the assay with SNB-75 CNS, 95.2%. In addition, the growth is 90.8% in the assay on SNB-19 CNS; 98.1% in the assay with U251 CNS; 81% in the assay with PC-3 prostate; 90.6% with UACC-62 melanoma; 85% with SK-MEL-28 melanoma; 121% in the assay on SK-MEL-2 melanoma.

Take `CCOC(=O)c1c(Nc2ccccc2)nn2c(N)c(C#N)c(-c3ccccc3)nc12`: the growth is 48.5% with K-562 leukemia; 96% in the assay on MALME-3M melanoma; 63.9% in the assay with MDA-MB-231 breast; 68.3% with RXF 393 renal; 87.4% in the assay on SF-268 CNS; 81.3% in the assay on SF-295 CNS. For the same compound, the growth in the assay with SF-539 CNS is 82.2%; in the assay on UACC-257 melanoma, 111%; in the assay with M14 melanoma it was 89%; in the assay with HCT-15 colon, 52.4%; with HT29 colon, 92.1%; in the assay on SNB-75 CNS, 86.1%. For the same compound, the growth is 89.4% in the assay on SNB-19 CNS; 76.5% in the assay with PC-3 prostate; 86.8% in the assay on SK-MEL-5 melanoma; 83.4% with UACC-62 melanoma; 99.4% in the assay on SK-MEL-28 melanoma; 92.2% with SK-MEL-2 melanoma.

As to `Cc1cccc2sc(/N=C(\N)C(Br)Br)nc12`, the growth in the assay on K-562 leukemia is 4.43% (active); in the assay on MALME-3M melanoma, -53.6% (active); in the assay with MDA-MB-231 breast, 6.18% (active); in the assay on RXF 393 renal, -22.5% (active); in the assay with SF-268 CNS, 72.4%; with SF-295 CNS, 29%. Moreover, the growth in the assay with SF-539 CNS was 8.75% (active); with UACC-257 melanoma, 67.8%; in the assay with M14 melanoma it was 32.6%; with HCT-15 colon it was -36.5% (active); in the assay on HT29 colon it was -30.4% (active); with SNB-75 CNS it was 7.62% (active). Besides, the growth is 46.8% in the assay with SNB-19 CNS; 40.8% in the assay with PC-3 prostate; 51.4% in the assay with SK-MEL-5 melanoma; 22% with UACC-62 melanoma; 38.4% in the assay with SK-MEL-28 melanoma; 5.61% (active) in the assay with SK-MEL-2 melanoma.

These data come from PubChem BioAssay (NCI).
